Among all 220,000 compounds or so, about 2,000 (0.91%) were called active. About 2% were inconclusive and are not listed. Not all results are given here. Measured potencies and affinities stand elsewhere. Unmarked numbers belong to inactive results. Rule as the data show it: inconclusive = inhibition above about 80% without an active follow-up result; inactive = below that; test concentration not stated here.

A short description of this assay: M. tuberculosis H37Rv growth inhibitors, H37Rv strain (AID 1626).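 Also: bacteria incubated seven days before Alamar blue readout; 0% = bacteria only wells and 100% = bacteria with antibiotic wells.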 The note with it: active compounds read high, concentration not given here.
For orientation: inhibition means the change of the read-out against control, counted positive when it falls. `Clc1ccc(-c2c(C3=NCCCN3)nnn2-c2ccc(Cl)cc2)cc1`: the inhibition is 2.74%.
Regarding `Cc1cc(=O)[nH]c(SCc2nc3ccccc3n2Cc2ccccc2)n1`, the inhibition was -7.65%.
For `Cc1ccc(C(=O)Cn2nnc(-c3cccs3)n2)cc1`, the inhibition was -5.53%.
The same measure for `CCN1CCN(Cc2ccc(NC(=O)c3ccc(C)c(NC(=O)N4CCNC4=O)c3)cc2C(F)(F)F)CC1`: -4.19%; for `CCN1CCN(Cc2ccc(NC(=O)c3ccc(C)c(NC(=O)c4ccno4)c3)cc2C(F)(F)F)CC1`: 1.48%.
For `CCN1CCN(Cc2ccc(NC(=O)c3ccc(C)c(NC(=O)c4nccn4C)c3)cc2C(F)(F)F)CC1` the value was 2%; for `CCN1CCN(Cc2ccc(NC(=O)c3ccc(C)c(NC(=O)c4cccc5[nH]ccc45)c3)cc2C(F)(F)F)CC1`, -5.49%; for `Cc1ccc(S(=O)(=O)N2CCOCC2)cc1NC(=O)CN1CCC(Cc2ccccc2)CC1`, 9.42%.
Regarding `Cc1cc(C(=O)OCC(=O)N2CC(C)CC(C)C2)c(C)o1` (centres undefined), the inhibition was -6.8%.
As to `CC1CCN(C(=O)COC(=O)c2cc(Cl)cc(Cl)c2N)CC1`, the inhibition was -13.4%.
Turning to `COc1cc2ccccc2cc1C(=O)OCC(=O)N1CCOCC1`, the inhibition was -12.6%.
The same measure for `CC(C)(C)C(=O)COC(=O)c1ccccc1O`: 10.3%.
With `COc1cccc(C(=O)OCC(=O)c2c[nH]c3ccccc23)c1O`, the inhibition is 7.28%.
As to `CCOC(=O)c1c(C)[nH]c(C)c1C(=O)COC(=O)c1cc2ccccc2cc1O`, the inhibition is -1.14%.
With `CC(=O)OCC(=O)c1c[nH]c2ccccc12`, the inhibition is -1.25%.
On to `CC1CC(C)CN(C(=O)COC(=O)c2ccc[nH]c2=O)C1` (centres undefined), for which the inhibition is -10%.
With `COc1ccccc1C/C(N)=N/OC(=O)c1ccc(C)c([N+](=O)[O-])c1`, the inhibition is 3.93%.
For `Cc1nnc(SCC(=O)N2CCN(S(=O)(=O)c3ccc(Cl)cc3)CC2)[nH]c1=O`, the inhibition was -6.4%.
In the case of `COc1ccc(C(=O)CSc2nnc(NC(=O)C3CC(=O)N(c4ccccc4C)C3)s2)cc1` (centres undefined), the inhibition is 2.7%.
The same measure for `O=C(Nc1c(-c2cccs2)nc2ccccn12)c1ccc2ccccc2c1`: 0.95%; for `CCC(CC)C(=O)Nc1cccc(-c2nc3ccccc3o2)c1`: 0.04%.
Consider `CCN(CC)C(=O)CC(c1ccccc1)c1ccco1` (centres undefined), for which the inhibition was -14.2%.
As for `Cc1cc(C)nc(N(C#N)CCOc2ccc(Cl)cc2)n1`, the inhibition is -4.66%.
With `Cn1c(=O)c2c(nc(SCCN3CCCCC3)n2Cc2ccccc2)n(C)c1=O`, the inhibition is -2.51%.
In the case of `CC(C)C(NC(=O)c1ccccc1F)C(=O)Nc1ccc2c(c1)OCO2` (centres undefined), the inhibition is 1.73%.
For `CN(C)C(=O)/C(=C\c1cccc(Oc2ccccc2)c1)NC(=O)c1ccccc1`, the inhibition is 4.22%.
`C/C(=N\NC(=O)c1cc(-c2cccnc2)nc2ccccc12)c1ccccc1O`: the inhibition is 2.39%.
Turning to `CCC1CCCCN1C(=O)COC(=O)c1n[nH]c2ccccc12` (centres undefined), the inhibition was -3.06%.
In the case of `O=C(COC(=O)c1cc(Br)ccc1Cl)NC1CC1`, the inhibition is 26.2%.
As to `O=C(COc1ccc(Cl)cc1)OCC(=O)N1CCCC1`, the inhibition is 0.56%.
As for `O=C(COc1ccc(Cl)cc1)OCC(=O)N1CCCCCC1`, the inhibition is 7.95%.
On to `O=C(OCC(=O)N1CCCCC1)c1ccccc1SCC(=O)N1CCCCC1`, for which the inhibition is 9.57%.
Turning to `Cc1cc(C(=O)OCC(=O)N2CCCC2)c2ccccc2n1`, the inhibition is -17.2%.
Consider `O=C(OCC(=O)N1CCCC1)c1cc(Br)ccc1Cl`, for which the inhibition was 7.39%.
For `CCC1CCCCN1C(=O)CCCOc1ccccc1` (centres undefined) the value was -1.7%; for `O=C(CNS(=O)(=O)c1ccccc1)Nc1ccc2c(c1)OCO2`, 0.17%.
For `O=C(Nc1ccccc1C(=O)N1CCNCC1)c1ccco1` the value was -1.36%.
In the case of `CC1CCc2nn(CC(=O)Nc3c(F)cc(F)cc3Br)cc2C1` (centres undefined), the inhibition was 0.73%.
For `Cc1cc(C(=O)N2CCCC(C(=O)c3cccc(C(F)(F)F)c3)C2)nc(C)n1` (centres undefined), the inhibition was -11%.
Turning to `COc1ccc(Cl)cc1-c1csc(N)n1`, the inhibition was -2.91%.
Consider `O=C(CSc1nc2ccc([N+](=O)[O-])cc2[nH]1)c1ccc2ccccc2c1`, for which the inhibition was 13.4%.
For `Cc1ccc(NS(=O)(=O)c2cc(C(=O)NCc3ccccn3)ccc2Cl)cc1C` the value was 4.55%.
Take `CC(=O)Nc1cccc(NC(=O)c2cc(C)on2)c1`: the inhibition was -10.6%.
`CC(=O)c1ccc(NC(=O)Cn2nc(C)c([N+](=O)[O-])c2C)cc1`: the inhibition is 2.02%.
In the case of `CN(C)CCN1CC(C(=O)O)CC1=O` (centres undefined), the inhibition was -2.28%.
With `CN1CCN(S(=O)(=O)c2ccc(-c3noc(C4CCN(S(C)(=O)=O)CC4)n3)cc2)CC1`, the inhibition was -1.89%.
Consider `O=C(Oc1ccc(/C=N/O)cc1)c1ccccc1`, for which the inhibition is 30.8%.
For the molecule `O=C(O)c1ccc(N/N=C/c2ccc(OC(=O)c3ccccc3Cl)cc2)cc1`, the inhibition is 4.34%.
For the molecule `CCc1ccc2[nH]c(O)c(N=NC3=NC(=O)CS3)c2c1`, the inhibition is 1.19%.
The same measure for `Cn1c(O)c(N=Nc2nc(-c3ccccc3)cs2)c2ccccc21`: 68%.
`COc1ccc(CCNC2CCCCC2)cc1OC`: the inhibition was 5.74%.
On to `O=C(Nc1ccccn1)c1ccc(Br)c(S(=O)(=O)N2CCCCC2)c1`, for which the inhibition is 4.83%.
In the case of `CCCN(N=Nc1cccc([N+](=O)[O-])c1)c1cccc([N+](=O)[O-])c1`, the inhibition is 1.3%.
Take `O=c1cc(-c2ccc(O)cc2)oc2cc(O)cc(O)c12`: the inhibition is -7.5%.
The same measure for `O=c1cc(-c2ccccc2)oc2cc(O)cc(O)c12`: 17.6%.
As for `Cc1cc(OCC(=O)NC(C)C)ccc1Cl`, the inhibition is 8.21%.
As for `Cc1noc(-c2ccc(C(F)(F)F)cc2)c1NC(=O)Nc1ccc(Cl)cc1`, the inhibition was 13.4%.
In the case of `O=C(O)c1cccc(Cn2c(Cl)c(/C=N/NC(=O)c3ccc(O)cc3)sc2=O)c1`, the inhibition was -11.5%.
In the case of `O=c1[nH]c(SCc2ccc([N+](=O)[O-])cc2)nc2[nH]ncc12`, the inhibition was -6.17%.
For the molecule `CC[C@H]1CC2CN3CCc4c([nH]c5ccccc45)C(C(=O)OC)(C2)C13` (some centres undefined), the inhibition is 0.73%.
As for `CC[C@H]1CC2CN3CCc4c([nH]c5cc(OC)ccc45)[C@](C(=O)OC)(C2)[C@H]13`, the inhibition was -5.98%.
Take `COC(=O)C1=C(c2cc3ccccc3o2)C[C@@H]2CC[C@H]1N2C(=O)NC(C)C`: the inhibition is 19.5%.
For `Cn1c(NCc2ccco2)nc2c1c(=O)n(Cc1ccc(Cl)c(Cl)c1)c(=O)n2C`, the inhibition was 6.79%.
For `Cn1c(NCc2ccccc2)nc2c1c(=O)n(Cc1ccccc1)c(=O)n2C` the value was -5.24%; for `Cn1c(NCc2ccco2)nc2c1c(=O)n(Cc1ccc(Cl)cc1)c(=O)n2C`, 7.2%.
In the case of `COc1ccc(CNc2nc3c(c(=O)n(Cc4ccc(Br)cc4)c(=O)n3C)n2C)cc1`, the inhibition was 34.1%.
For `CC(C)c1nnc(N2C(=O)c3oc4ccccc4c(=O)c3C2c2ccco2)s1` (centres undefined) the value was -6.42%; for `CC(=O)c1ccc(NC(=O)CSc2nnc(Cn3cnc4ccccc43)o2)cc1`, -0.74%; for `CCc1cc2cc3c(cc2nc1SCC(=O)Nc1nnc(C)s1)OCCO3`, -4.07%.
With `COc1ccc(CNCCC(c2ccc(F)cc2)c2ccc(OC)cc2)cc1` (centres undefined), the inhibition was 41.6%.
The same measure for `COc1ccc(CNCCC(c2ccc(OC(C)C)cc2)C(C)C)cc1OC` (centres undefined): 45.4%; for `COc1ccc(C(CCNCc2ccccc2)c2ccc(F)cc2)cc1` (centres undefined): -2.55%; for `COc1ccc(C(CCNCc2ccc(OC)c(OC)c2)c2ccc(F)cc2)cc1` (centres undefined): 2.06%.
Regarding `COc1ccccc1Nc1nc(N)nc(CSC(=S)N2CCCCC2)n1`, the inhibition was 5.54%.
Take `CCCc1nnc(SCC(=O)N2CCCCC2C)n1CC` (centres undefined): the inhibition is -2.59%.
As for `CCOc1ccc(-c2ccc(SCC(=O)NCC3CCCO3)nn2)cc1` (centres undefined), the inhibition is 3.18%.
With `Cc1cc(=O)[nH]c(SCC(=O)Nc2ccccc2C)n1`, the inhibition was -0.5%.
Consider `COc1ccccc1NS(=O)(=O)c1cccc(C(=O)N/N=C(\C)c2ccc(-n3ccnc3)cc2)c1`, for which the inhibition is -7.54%.
As to `C/C(O)=C(/C#N)c1nc2ccccc2[nH]1`, the inhibition was 10.1%.
Take `c1ccc2c(N3CCOCC3)nc(N3CCOCC3)nc2c1`: the inhibition was -0.04%.
For the molecule `c1ccc2c(NCC3CCCO3)nc(N3CCOCC3)nc2c1` (centres undefined), the inhibition was -4.2%.
For `CCCCNS(=O)(=O)c1ccc2nc(-c3cccnc3)cc(C(=O)NCCCN(CC)CC)c2c1`, the inhibition is -1.2%.
For `O=C(Nc1ccc2c(c1)OCCO2)c1cccc(S(=O)(=O)N2CCOCC2)c1` the value was 2.68%.
Consider `Cc1ccc(CNC(=O)C2CCCN(Cc3cnn(-c4ccccc4)c3-n3cccc3)C2)cc1` (centres undefined), for which the inhibition is 3.25%.
`COc1cccc(CNc2ncnc3cc(Cl)ccc23)c1`: the inhibition is 2.79%.
Take `COc1ccc(CNc2ncnc3cc(Cl)ccc23)cc1OC`: the inhibition is 3.34%.
`COc1ccc(C(=O)C(CCC(CNC(C)(C)C)C(=O)c2ccc(OC)cc2)CNC(C)(C)C)cc1` (centres undefined): the inhibition was 3.24%.
As for `O=C(OCC#CCSc1nc2ccccc2s1)c1ccco1`, the inhibition was 74.1%.
With `N#CCSc1nc2ccccc2o1`, the inhibition is -5.91%.
For the molecule `O=C(CSc1nc2ccccc2o1)N1CCN(C(=O)c2ccco2)CC1`, the inhibition was 8.7%.
On to `O=C(CSc1nc2ccccc2o1)c1cc2ccccc2oc1=O`, for which the inhibition is 1.02%.
`Cc1ccc2c(c1)c1c3n2CCCNC3CCC1` (centres undefined): the inhibition was 3.76%.
Consider `c1ccc2c(c1)c1c3n2CCNC3CCC1` (centres undefined), for which the inhibition is 3.79%.
As to `CCOC(=O)C(=O)Nc1nc(-c2ccccc2)c(-c2ccccc2)o1`, the inhibition was -0.88%.
As to `COc1cccc(C(=O)Nc2c(F)c(F)c(F)c(F)c2F)c1`, the inhibition is 0.52%.
The same measure for `CC(=O)Nc1nc(-c2ccccc2)c(-c2ccccc2)o1`: 56.4%; for `COc1cc(OC)cc(C(=O)Nc2ccc(-c3nc4ccccc4o3)cc2)c1`: 16%.
For `COc1cc(OC)cc(C(=O)Nc2ccc(-c3nc4ccccc4o3)c(O)c2)c1`, the inhibition is 66.5%.
`COc1cccc(C(=O)Nc2ccccc2)c1`: the inhibition was -3.26%.

The values are drawn from PubChem BioAssay AID1626 (SRMLSC, 2009).
